In the library only some 3.8% were active in any assay of this set; here they are far more common.
FBA Mtb inh: inhibitors of M. tuberculosis fructose-bisphosphate aldolase | P9WQA3 | purified M. tuberculosis FBA, fluorescence read-out | inhibition, % at 1 µM | 360,000 compounds, 2.3% hits | AID 588726;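 further: 0% = vehicle and 100% = reference inhibitor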
Target sequence (P9WQA3 whole entry, looked up): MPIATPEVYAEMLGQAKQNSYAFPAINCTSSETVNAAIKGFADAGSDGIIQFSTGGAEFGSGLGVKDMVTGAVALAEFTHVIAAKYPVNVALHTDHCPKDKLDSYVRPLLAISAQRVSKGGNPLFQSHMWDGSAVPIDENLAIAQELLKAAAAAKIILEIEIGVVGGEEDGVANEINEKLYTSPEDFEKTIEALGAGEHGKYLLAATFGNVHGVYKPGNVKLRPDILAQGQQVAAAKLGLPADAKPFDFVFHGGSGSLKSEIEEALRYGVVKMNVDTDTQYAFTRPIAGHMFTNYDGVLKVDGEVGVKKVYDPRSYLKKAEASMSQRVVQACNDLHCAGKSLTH
PrPC surface inh: reduces human prion protein on the cell surface; P04156; cell surface PrPC, TR-FRET read-out; inhibition, % at 13.8 µM; 370,000 compounds, 0.43% hits; AID 720596; in the data active means inhibition above about 24%; further: 0% = median of the test wells and 100% = reference compound wells
Mtb hypoxia inh: Mtb hypoxia fluorescent reporter inhibition | M. tuberculosis hypoxia-regulated fluorescent reporter, fluorescence | fluorescence inhibition, % (no concentration beside the values) | 300,000 compounds, 0.1% hits | AID 1159583; in the data active means fluorescence inhibition mostly above about 23%, no sharp cut-off; inactive means mostly below about 17%
GDH-TPI counter-1: inhibits GDH-TPI coupling enzymes, artifact for Mtb FBA screen; GDH-TPI coupled enzyme counterscreen, NADH absorbance; inhibition, % at 4.8 µM; 360,000 compounds, 1.2% hits; in the data active means inhibition above about 30%;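 further: 0% = DMSO wells and 100% = wells lacking the enzyme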
Y pestis TopoI: blocks Yersinia pestis topoisomerase I activity. Y. pestis Topo-I cleavage product accumulation, plate reader. activity, % at 10 µM. 360,000 compounds, 0.064% hits; in the data active means activity above about 50%, passing the limit was not always enough
PrP UTR inh: suppresses PrP 5' UTR mRNA reporter expression; cell-based PrP 5' UTR mRNA reporter, plate reader; inhibition, % (no concentration beside the values); 340,000 compounds, 0.35% hits; in the data active means inhibition above about 52%; further: 0 = median of the neutral control wells
Mtb FBA confirm: Mtb FBA inhibition, confirmed; shares compounds with FBA Mtb inh; purified M. tuberculosis FBA, fluorescence read-out; inhibition, % at 1 µM; 5,600 compounds, 78% hits;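 further: 0% = vehicle wells and 100% = reference inhibitor wells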
GDH-TPI counter-2: counter-screen for M. tuberculosis FBA inhibitors: GDH-TPI coupled enzyme inhibition. shares compounds with FBA Mtb inh. GDH-TPI coupled enzyme counterscreen, fluorescence. inhibition, % at 1 µM. 5,600 compounds, 81% hits. AID 652141; in the data active means inhibition above about 10%
Starred values were filed as active, the others as inactive; / = no result given; + = active, no number. Unless noted, no stated cut-off is given here; in the data, active means inhibition above about 27%; inactive means the rest.

SMILES	FBA Mtb inh	PrPC surface inh	Mtb hypoxia inh	GDH-TPI counter-1	Y pestis TopoI	PrP UTR inh	Mtb FBA confirm	GDH-TPI counter-2
O=C(NCCCO)c1ccc2[nH]c3ccccc3c2c1	36*	-2	7	2	0	-25	125*	91*
Cc1cccc(NC(=O)NNC(=O)c2ccc3ccccc3c2O)c1	29*	6	9	6	-14	-30	81*	59*
Cc1cccc(OCC(=O)Nc2nnc(-c3ccco3)s2)c1	6	2	-1	12	-5	-24	/	/
Cc1c(C)c2ccc(OCC(=O)NCCCn3ccnc3)cc2oc1=O	62*	-10	-3	13	2	-13	195*	138*
NC(=O)c1c(NC(=O)C(=O)N2CCOCC2)sc2c1CCCC2	-4	-7	3	20	1	-12	/	/
O=c1[nH]cnc2nn(-c3ccccc3)nc12	99*	-1	/	19	6	-38	9	6
COc1cc2c(cc1OC)CN(Cc1cccs1)CC2	29*	-11	1	-3	3	-10	98*	87*
N#CC(=NO)c1nc(-c2ccc(F)cc2)cs1	/	/	10	/	/	/	/	/
Clc1ccc(-c2ccnc(-n3cccc3)n2)s1	45*	8	13	16	-9	3	+	157*
CCC1(C)Cc2[nH]c(=O)c(C#N)cc2CO1 (stereo unspecified)	69*	-6	7	7	23	-20	2	-1
COc1ccccc1CCNC(=O)c1cc(C2CC2)nc2c1cnn2C(C)C	-1	6	10	-3	18	-19	/	/
Cc1[nH]c2ccccc2c1C=NNc1ccc([N+](=O)[O-])cc1S(=O)(=O)Nc1ccc(Cl)cc1	/	/	18	/	/	/	/	/
CCCNC(=O)c1ccc(-c2nc3ccccc3s2)s1	48*	-38	16	32*	6	10	100*	66*
COc1ccccc1C1=NC(c2ccccc2)CN1c1ccccc1 (stereo unspecified)	102*	6	-1	2	-9	-11	89*	63*
O=c1[nH]c2c(oc3ccccc32)c(=O)n1Cc1ccccc1	16	-2	-4	2	6	-27	/	/
CCn1c(C)nc2cc(C(=O)NN=Cc3ccc(N4CCOCC4)cc3)ccc21	/	/	9	/	/	/	/	/
Cc1ccc2[nH]ccc(=O)c2c1	30*	-1	-4	12	-1	-8	52*	39*
O=C(O)CNS(=O)(=O)c1ccc2c(c1)Cc1cc(S(=O)(=O)NCC(=O)O)ccc1-2	41*	0	/	-1	-9	-22	-5	-6
Cc1cccc(C=NNC(=O)c2cc(-c3cccnc3)nc3ccccc23)c1	/	/	8	/	/	/	/	/
Clc1ccc(CSc2nnc(-c3ccncc3)o2)c(Cl)c1	-3	-1	/	9	-4	-6	/	/
Cc1cc(C)c(NC(=O)CNC(=O)c2cc(C3CC3)nc3c2cnn3C(C)C)c(C)c1	35*	12	/	8	-5	/	121*	92*
O=c1[nH]c2ccccc2nc1-c1ccccc1	45*	-15	-6	31*	2	-41	79*	76*
CC1CC(C)CN(C(=O)c2cc(-c3ccncc3)nc3ccccc23)C1 (stereo unspecified)	3	-1	4	10	9	-5	/	/
COC(=O)C1=C(c2ccc(S(C)(=O)=O)cc2)CC2CCC1N2C(=O)N1CCOCC1 (stereo unspecified)	/	/	6	/	/	/	/	/
Cc1ccc(COc2ccccc2-c2cc(C(=O)NN=Cc3cccnc3)[nH]n2)cc1	/	/	8	/	/	/	/	/
SMILES	FBA Mtb inh	PrPC surface inh	Mtb hypoxia inh	GDH-TPI counter-1	Y pestis TopoI	PrP UTR inh	Mtb FBA confirm	GDH-TPI counter-2
O=C(CSc1ccccc1)NC(Cc1ccccc1)C(=O)O (stereo unspecified)	/	/	3	/	/	/	/	/
CC(C)(C)[C@]1(O)CC2OC(=O)C[C@@]23C(=O)OC2OC(=O)C(O)[C@]213 (stereo partly specified)	/	/	2	/	/	/	/	/
CCCC1=C(C(=O)OCC)C(c2ccco2)C(C#N)=C(N)O1 (stereo unspecified)	57*	-3	-4	6	7	-10	99*	68*
COCC(=O)NN=Cc1ccccc1OC/C=C/c1ccccc1	/	/	0	/	/	/	/	/
O=C(COc1ccc2ccc(=O)oc2c1)Nc1ccc(N2CCCCC2)cc1	41*	-3	1	3	-4	-28	+	152*
OC[C@@H]1[C@@H](c2ccc(Cl)cc2)C(c2ccc(F)cc2)=NN1c1ccccc1	60*	-1	3	3	-13	-7	150*	98*
Cc1cc(OCC(=O)Nc2ccc(CCO)cc2)c2c(C)c(C)c(=O)oc2c1	33*	1	-6	7	6	-12	1	-3
CC(C)n1ncc2c(C(=O)NCC(=O)Nc3ccccc3Br)cc(C3CC3)nc21	30*	/	2	5	16	6	-2	0
CN(Cc1cccc(F)c1)C(=O)C1CC(=O)N(c2ccc3c(c2)OCCO3)C1 (stereo unspecified)	35*	0	3	1	2	-16	+	+
[O-][n+]1c2ccccc2cc2ccccc21	73*	-7	9	-16	-14	-14	+	+
Cc1cc(NCCO)c2cc(O)ccc2n1	90*	-9	1	15	-8	/	105*	127*
CC1=CCC(C(=O)NN=Cc2cccs2)C(c2ccc(F)cc2)C1 (stereo unspecified)	/	/	-6	/	/	/	/	/
Cc1cc2cc(C#N)c(NCCNC(=S)NCCCN3CCOCC3)nc2cc1C	40*	-6	5	11	2	-6	+	+
COc1cc(C=NNC(=O)Cc2ccc(Br)cc2)cc(OC)c1O	/	/	-3	/	/	/	/	/
CCN1CCN(CCCNC(=O)c2ccc3c(c2)N(Cc2ccc(C)cc2)CCS3)CC1	76*	/	11	9	-13	-9	131*	102*

High-throughput results (PubChem)
